This excerpt belongs to a sample that is enriched for hits.
ST2 inh = inhibitors of human ST2 (IL1RL1) binding to IL-33, primary screen, biochemical, AlphaLISA | AlphaLISA ST2-Fc/biotin-IL-33 interaction, 1 h | inhibition, % for hits at 17 µM | 78,000 tested, 2.3% active | AID 1259354, 2018; in the data active = inhibition above about 30%
Target sequence (Q01638 whole entry, looked up): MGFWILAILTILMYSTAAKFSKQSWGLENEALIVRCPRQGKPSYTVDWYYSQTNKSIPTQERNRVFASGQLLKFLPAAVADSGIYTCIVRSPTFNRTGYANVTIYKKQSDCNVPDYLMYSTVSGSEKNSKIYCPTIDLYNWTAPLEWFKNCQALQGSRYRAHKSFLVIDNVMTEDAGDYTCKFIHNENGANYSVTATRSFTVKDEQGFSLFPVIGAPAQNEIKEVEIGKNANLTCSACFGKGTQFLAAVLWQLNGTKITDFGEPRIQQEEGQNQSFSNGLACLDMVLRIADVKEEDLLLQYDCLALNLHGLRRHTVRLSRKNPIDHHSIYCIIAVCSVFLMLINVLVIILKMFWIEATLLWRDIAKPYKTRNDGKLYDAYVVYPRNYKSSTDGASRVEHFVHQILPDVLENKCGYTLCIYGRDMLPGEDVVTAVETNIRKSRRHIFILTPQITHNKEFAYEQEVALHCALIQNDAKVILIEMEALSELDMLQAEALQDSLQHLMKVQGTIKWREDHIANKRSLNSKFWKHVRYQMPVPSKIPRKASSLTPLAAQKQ
The depositor's hits bear a star.

`COC(=O)[C@H]1CN(C(=O)c2ccc(OC)cc2)CCN1C(=O)c1cccnc1` gave ST2 inh inactive.
For O=C1Nc2ccccc2N(O)N1c1ccc([N+](=O)[O-])cc1 the results were ST2 inh inactive.
C=CCNc1nc2ccccc2nc1NS(=O)(=O)c1ccc(Br)cc1 was read as ST2 inh 33%*.
Screening CC(=O)c1ccc(N2CCN(C(=O)CCc3nc4sc5c(c4c(=O)[nH]3)CCCC5)CC2)cc1 returned ST2 inh inactive.
`Cc1c(N=Cc2cc([N+](=O)[O-])c(Cl)cc2Cl)c(=O)n(-c2ccccc2)n1C` gave ST2 inh inactive.
`COc1cc(/C=C2/SC(=O)NC2=O)ccc1O` gave ST2 inh inactive.
COc1cccc(-n2c(O)c(C=Nc3ccc(Cl)cc3)c3ccccc3c2=O)c1 was read as ST2 inh inactive.
O=C(Nc1c(C(=O)Nc2ccccc2F)oc2ccccc12)c1ccco1 was read as ST2 inh inactive.
`COc1ccc(NC(=O)O[C@@H]2CO[C@H]3[C@@H]2OC[C@@H]3NC(=S)Nc2cc(OC)cc(OC)c2)cc1` gave ST2 inh inactive.
Cc1ccc(C(=O)Nc2ccc(N3CCCC3)cc2)cc1Cl was read as ST2 inh 53%*.
COc1ccccc1CNC(=O)C1c2cc(OC)c(OC)cc2C(=O)N(C)C1c1ccccc1F (stereo not given) was read as ST2 inh inactive.
`O=C(Nc1ccc(N2CCOCC2)cc1)c1ccc(Br)cc1` gave ST2 inh inactive.
For Cc1ccccc1Nc1sc(C(=O)c2ccccc2)c(N)c1C#N the results were ST2 inh inactive.
For CC1=NN(c2ccc(C(=O)O)cc2)C(=O)/C1=C\c1ccc(Br)cc1 the results were ST2 inh inactive.
For COc1ccc(NCc2ccc([N+](=O)[O-])s2)cc1OC the results were ST2 inh 45%*.
For N#Cc1c(NC(=O)COc2cccc3ccccc23)sc2c1CCCC2 the results were ST2 inh inactive.
Cc1cccc(N2CCN(C(=O)c3cccn4c(=O)c5c6c(sc5nc34)CCCC6)CC2C)c1 (stereo not given) was read as ST2 inh inactive.
Screening COc1ccc(C)cc1NS(=O)(=O)c1ccc(OC)c(OC)c1 returned ST2 inh inactive.
For COc1ccccc1/C=C/C1=NC(=C\c2ccc(C(C)C)cc2)/C(=O)O1 the results were ST2 inh 45%*.
For COc1ccc(Cl)cc1C1C2=C(CC(C)(C)CC2=O)NC2=C1C(=O)CC(C)(C)C2 the results were ST2 inh inactive.
For O=C(Cn1c2ccccc2c(=O)c2ccccc21)N1CCN(c2ccccc2)CC1 the results were ST2 inh inactive.
Cc1cc(C)n(Cc2ccc(C(=O)NC(C)c3nncn3C(C)C)cc2)n1 (stereo not given) was read as ST2 inh inactive.
For COc1cc(/C=C2\SC(c3ccccc3)=NC2=O)cc(Br)c1O the results were ST2 inh 40%*.
`CC(C)c1ccc(NC(=O)N[C@H]2CO[C@H]3[C@@H]2OC[C@H]3OC(=O)Nc2ccc(C(C)C)cc2)cc1` gave ST2 inh inactive.
CCN1CCN(S(=O)(=O)c2ccc3oc(C(=O)O)c(C)c3c2)CC1 was read as ST2 inh inactive.
COC(=O)[C@@H]1Cc2ncn(C(C)C)c2CN1S(=O)(=O)c1ccc(C#N)cc1 was read as ST2 inh 35%*.
`CCOC(=O)N1CCN(C(=O)Nc2ccc3nc(C)c(C)nc3c2)CC1` gave ST2 inh inactive.
`NC(=O)c1csc(-c2cc(NC3CCCC3)nc3[nH]ccc23)n1` gave ST2 inh inactive.
COc1ccc(/C=c2\sc3n(c2=O)CN(c2ccc(C)cc2)CN=3)cc1 was read as ST2 inh 31%*.
O=C(C1CCC1)N1CCCN(Cc2ncc[nH]2)CC1 was read as ST2 inh inactive.
For CCc1ccc(-c2nc(CN3CCC(C(=O)NC(C)CC)CC3)c(C)o2)cc1 (stereo not given) the results were ST2 inh inactive.
`COC(=O)C1=C(C)Nc2ncnn2C1c1ccccc1Cl` (stereo not given) gave ST2 inh inactive.
COc1ccc(OC)c(C2C=C(Nc3ccccc3)C(=O)N2c2ccccc2)c1 (stereo not given) was read as ST2 inh inactive.
N#Cc1c(N)n(-c2ccc(Br)cc2)c2nc3ccccc3nc12 was read as ST2 inh inactive.
O=C(/C=C/c1ccncc1)N1CCCC(N2CCN(c3cccc(Cl)c3)CC2)C1 (stereo not given) was read as ST2 inh inactive.
For CC1=C(C(=O)Nc2ccccc2)C(c2cccnc2)n2nc(SCc3ccccc3)nc2N1 (stereo not given) the results were ST2 inh inactive.
Screening O=C1c2ccccc2C(=O)C1c1ccncc1 returned ST2 inh 99%*.
`Cc1ccccc1C1=N/C(=C\c2ccc(N(C)C)cc2)C(=O)O1` gave ST2 inh 40%*.
O=C(NCc1ccccn1)c1ccccc1N(Cc1ccccc1)S(=O)(=O)c1ccccc1 was read as ST2 inh inactive.
For CS(=O)(=O)c1ccc(N2CCN(c3ccccc3)CC2)c([N+](=O)[O-])c1 the results were ST2 inh inactive.
Screening CC1=NN(c2cccc(Cl)c2)C(=O)/C1=C\c1ccco1 returned ST2 inh 44%*.
`CCCn1nc(C(=O)N2CCCC2)c2c1CCC(NCc1cccc(OC(F)(F)F)c1)C2` (stereo not given) gave ST2 inh inactive.
COc1cccc(-c2cc3c(n(Cc4ccccn4)c2=O)CCN(C(=O)c2cc(C)nn2C)C3)c1 was read as ST2 inh inactive.
For O=c1[nH]c(SCc2nc3ccc([N+](=O)[O-])cc3[nH]2)nc2ccccc12 the results were ST2 inh inactive.
`CC(C)Nc1ccnc(N2CCC(n3cc(-c4ccsc4)nn3)CC2)n1` gave ST2 inh inactive.
O=C(c1cccc(F)c1)N1CCN=C1SCc1ccccc1Cl was read as ST2 inh inactive.
Screening COc1ccc(N2CN=c3s/c(=C\c4ccc(OC)c(OC)c4)c(=O)n3C2)cc1 returned ST2 inh 35%*.
`CC(C)c1cc(C(=O)N2CCC3(CN(C)C(=O)O3)C2)no1` (stereo not given) gave ST2 inh inactive.
COc1ccc(O)c(C(=O)CC(=O)c2ccccc2)c1 was read as ST2 inh 32%*.
Cc1c(C(=O)NC2CCCCCCC2)sc2ncnc(NCC3CCCO3)c12 (stereo not given) was read as ST2 inh inactive.
For COc1ccc(OC)c(CNC(=O)c2cc(-c3cccs3)nc3ccccc23)c1 the results were ST2 inh inactive.
For Cc1ccc(NC(=O)N2Cc3[nH]cnc3C[C@H]2c2nc(-c3ccc4ccccc4c3)no2)cc1 the results were ST2 inh inactive.
For Cc1nn(CCO)c(C)c1[C@@H]1C=C[C@@H](NCc2cccc(Cl)c2)C1 the results were ST2 inh inactive.
`Cc1cccc2oc(-c3cccc(N=Cc4cc([N+](=O)[O-])cc([N+](=O)[O-])c4O)c3)nc12` gave ST2 inh inactive.
For Cc1cccc(CSC2=NCCN2C(=O)c2ccc(F)c(F)c2)c1 the results were ST2 inh inactive.
CC(C)Cn1cc(C(=O)NCC2COc3ccccc3O2)c2c3ccccc3n(C)c2c1=O (stereo not given) was read as ST2 inh inactive.
`CCC(c1ncnn1C)n1ccnc1-c1ccsc1` (stereo not given) gave ST2 inh inactive.

Screening results from PubChem.
